EWS-Fli inh: EWS/Fli transcriptional activity inhibition; inhibition, % at 12.6 µM; A673 NR0B1-luciferase reporter, viability-normalised; AID 651661; hit rate 0.67% among 350,000;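 active = mean inhibition of at least 50% after viability correction, with every replicate also passing that limit; inconclusive = mean reaches 50% but only one of two replicates passes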;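 note: firefly luciferase signal divided by Alamar Blue viability fluorescence both relative to DMSO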
PAX8 inh HTS: PAX8 transcriptional activity inhibition | RMG-I TPO-luciferase reporter, SteadyGlo, 24 h | hit rate 1.2% among 360,000 | inhibition, % at 12.6 µM;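 active = mean replicate inhibition at least 60% with every replicate also reaching 60%; inconclusive = only one of the two criteria is met; inactive = mean below 60% and not all replicates reaching 60%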;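 note: luciferase light reporting Pax8 driven TPO promoter activity; plate controls were median of neutral control wells for no effect and mitoxantrone controls for full effect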
MITF TRPM1 inh: reduces MITF-dependent TRPM1 promoter luciferase signal; hit rate 0.83% among 330,000; inhibition, % at 12.5 µM; SK-MEL-5 TRPM1 promoter luciferase, 24 h;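 active = mean inhibition across replicates of 60% or more, whatever share of single replicates reaches that level; inconclusive = some that reach 60%, reason not given; inactive = mean inhibition across replicates below 60%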
Peg3 promoter: Peg3 promoter activity inhibition; HeLa PEG-Prom luciferase reporter, luminescence, overnight; inhibition, % at 20 µM; hit rate 1.7% among 360,000; AID 588405;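 active = inhibition of at least 50% at 20 µM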
Shn3 3UTR inh: inhibitors of Schnurri-3 3'UTR reporter in osteoblasts | Clone20 osteoblast Shn3 3'UTR firefly luciferase, 24 h | inhibition, % at 12.5 µM | hit rate 0.52% among 360,000;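 active = mean inhibition of at least 75% with every replicate also reaching 75%; inconclusive = mean inhibition at least 75% but some replicate below; inactive = mean inhibition below 75%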;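 note: 0% = median of neutral control wells and 100% = pilot-screen positive control compound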
ABHD5 PLIN5 PPI: inhibitors of human ABHD5-perilipin-5 interaction; Q00G26+Q8WTS1; Split G. princeps luciferase complementation, luminescence, 4 h; inhibition, % at 4 µM; hit rate 0.78% among 360,000;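 active = inhibition above the mean inhibition across every tested compound plus 3 SD, cut at about 22% in these data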;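 note: 0% = DMSO only wells and the 100% control is not disclosed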
Target sequence (Q00G26 whole entry, looked up): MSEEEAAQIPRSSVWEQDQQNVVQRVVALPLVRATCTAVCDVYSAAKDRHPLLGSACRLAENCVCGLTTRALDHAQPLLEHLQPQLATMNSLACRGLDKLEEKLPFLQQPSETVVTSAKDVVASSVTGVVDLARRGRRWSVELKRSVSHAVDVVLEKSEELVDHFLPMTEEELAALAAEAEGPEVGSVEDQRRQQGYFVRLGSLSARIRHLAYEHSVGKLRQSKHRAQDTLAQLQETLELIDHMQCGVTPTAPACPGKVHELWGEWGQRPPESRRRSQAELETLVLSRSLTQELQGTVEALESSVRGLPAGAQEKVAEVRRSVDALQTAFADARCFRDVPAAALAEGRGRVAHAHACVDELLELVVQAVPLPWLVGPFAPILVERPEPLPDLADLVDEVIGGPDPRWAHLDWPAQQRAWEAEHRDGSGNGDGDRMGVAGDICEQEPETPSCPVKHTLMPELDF
Target sequence (Q8WTS1 whole entry, looked up): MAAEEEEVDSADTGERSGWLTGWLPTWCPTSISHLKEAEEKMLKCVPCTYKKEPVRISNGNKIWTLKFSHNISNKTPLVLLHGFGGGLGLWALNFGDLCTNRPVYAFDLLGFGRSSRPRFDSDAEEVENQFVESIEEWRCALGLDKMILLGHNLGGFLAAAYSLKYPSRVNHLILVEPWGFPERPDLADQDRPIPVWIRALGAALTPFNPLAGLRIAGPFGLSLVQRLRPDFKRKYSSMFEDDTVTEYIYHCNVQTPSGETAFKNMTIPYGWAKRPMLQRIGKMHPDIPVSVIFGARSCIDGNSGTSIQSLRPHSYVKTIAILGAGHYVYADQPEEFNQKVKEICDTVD
The depositor's hits bear a star; ? = inconclusive; . = no result given. In the library only some 3% were active in any assay of this set; here they are far more common.

SMILES	EWS-Fli inh	PAX8 inh HTS	MITF TRPM1 inh	Peg3 promoter	Shn3 3UTR inh	ABHD5 PLIN5 PPI
CCCCN(CC)CCNC(=O)c1cc2c(=O)n(CC)c3ccccc3c2s1	28	2	-7	34	43	8
CC(=O)c1c(C)[nH]c(C(=O)Nc2nc(-c3ccc(-c4ccccc4)cc3)cs2)c1C	2	-34	-5	103*	42	-6
Cc1ccc(C(=O)/C=C/c2ccc3c(c2)OCO3)o1	-88	.	-14	-73	-31	21
C[C@H](CO)N1C[C@H](C)[C@H](CN(C)C(=O)Nc2ccc3c(c2)OCO3)Oc2c(NC(=O)c3cnccn3)cccc2C1=O	7	.	.	.	.	.
COc1ccccc1NC1=Nc2cccc3cccc1c23	-12	91*	.	-34	-2	5
C[C@@H]1CN([C@H](C)CO)C(=O)c2cc(NC(=O)Nc3ccc(C(F)(F)F)cc3)ccc2O[C@@H](C)CCCCO[C@@H]1CN(C)Cc1ccc2c(c1)OCO2	38	89*	.	.	.	.
CNC(=O)C[C@H]1CC[C@H]2[C@@H](COc3ccc(NC(=O)c4ccc(F)c(F)c4)cc3C(=O)N2C)O1	2	-5	.	.	.	.
C[C@H]1CN([C@@H](C)CO)C(=O)Cc2cc(NC(=O)Nc3ccc(C(F)(F)F)cc3)ccc2O[C@H]1CN(C)C(=O)Nc1ccc(C(F)(F)F)cc1	16	86*	.	.	.	.
CC(C)(C)c1ccc(C(=O)NCCOc2ccccc2F)cc1	75*	29	26	67*	24	4
COCC#Cc1ccc([C@@H]2[C@@H](CO)N3C(=O)CN(C(=O)C4CCCC4)C[C@H]23)cc1	1	.	.	.	.	.
COc1ccc(NC(=O)C2Cc3c(-c4cccc(NC(C)=O)c4)ccnc3O2)cn1 (stereo not drawn)	63*	51	.	20	26	2
CO[C@@H]1CN(C)C(=O)c2ccc(NC(C)=O)cc2OC[C@H](C)N(C(=O)c2ccccc2F)C[C@@H]1C	1	-8	.	.	.	.
Nc1nc(N)c2c(ccc3c2ccn3Cc2cccc([N+](=O)[O-])c2)n1	39	117*	.	100*	76	4
C[C@H](CO)N1C[C@H](C)[C@H](CN(C)Cc2ccc(C(F)(F)F)cc2)Oc2ccc(NS(=O)(=O)c3ccc(F)cc3)cc2CC1=O	0	85*	.	.	.	.
COc1ccc2c(c1)c[n+](C)c1c3cc(OC)c(OC)cc3ccc21	31	-18	.	.	.	22*
O=C(CN1CCOCC1)NCC[C@@H]1CC[C@H](NC(=O)c2ccccc2F)[C@H](CO)O1	-1	-8	.	.	.	.
CCCCC(CC)CO (stereo not drawn)	-3	.	5	110*	13	2
COc1cc(CNC(C)C23CC4CC(CC(C4)C2)C3)ccc1OCC(=O)NC(C)(C)C (stereo not drawn)	20	19	7	72*	2	2
COc1ccc(-c2n[nH]c(C)c2-c2ccc(Cl)cc2)c(O)c1	.	.	7	62*	8	-7
CC(C)C[C@H]1CNC(=S)N1CC1CCCN1C[C@H](Cc1ccc(O)cc1)N1C[C@H](Cc2ccccc2)N(CC2CCCCC2)C1=S (stereo partly drawn)	19	?	30	-25	22	5
C[C@H](CO)N1C[C@H](C)[C@@H](CN(C)C(=O)NC2CCCCC2)OCCCC[C@H](C)Oc2ccc(NS(=O)(=O)c3ccc(Cl)cc3)cc2C1=O	2	28	.	.	.	.
C[C@H]1CCCCO[C@@H](CN(C)C(=O)Nc2ccc(C(F)(F)F)cc2)[C@@H](C)CN([C@@H](C)CO)C(=O)c2cc(NS(=O)(=O)c3cn(C)cn3)ccc2O1	28	91*	.	.	.	.
CC1=CC2=NC(=O)/C(=C\c3ccc(-c4cccc(Cl)c4)o3)C(=N)N2O1	-5	17	33	57*	18	3
C#CCOCCOCCOCCNc1nc(N2CCOCC2)nc(N2CCN(C(=O)[C@H](Cc3cc4ccccc4[nH]3)n3cc([C@@H](N)CC(C)C)nn3)CC2)n1	.	.	4	-15	-17	16
C#CCOCCOCCOCCNc1nc(N2CCN(C(=O)CCCCCCCCCCNC(=O)[C@H](CCCCN)n3cc(C[C@@H](C)CC)nn3)CC2)nc(N2CCN(C(=O)CCCCCCCCCCNC(=O)[C@H](CCCCN)n3cc(C[C@@H](C)CC)nn3)CC2)n1	.	.	41	105*	-16	58*
SMILES	EWS-Fli inh	PAX8 inh HTS	MITF TRPM1 inh	Peg3 promoter	Shn3 3UTR inh	ABHD5 PLIN5 PPI
O=C(c1ccccn1)N1CC(=O)N2[C@H](C1)[C@H](c1ccc(C#Cc3ccccc3)cc1)[C@@H]2CO	2	.	.	.	.	.
O=C1CCC(C(=O)OCC(=O)c2ccccc2)N1 (stereo not drawn)	-4	-11	0	-8	23	0
CCNC(=O)C[C@H]1CC[C@@H]2[C@H](COc3ccc(NS(C)(=O)=O)cc3C(=O)N2C)O1	-181	3	.	.	.	.
NC(COCc1ccccc1)c1csc(NC(=O)Nc2cccc(Cl)c2)n1 (stereo not drawn)	30	15	.	96*	6	-4
O=S(=O)(c1ccc(F)cc1)N1CC[C@H]2[C@H](CO)Nc3ccc(Br)cc3[C@H]21	3	-15	.	.	.	.
C[C@@H]1CN([C@H](C)CO)S(=O)(=O)c2ccc(C#Cc3ccc(F)cc3)cc2O[C@H]1CN(C)C(=O)NC1CCCCC1	1	98*	.	.	.	.
CCCOCCOC(=O)c1[nH]c2c(c1C)C(=O)CC(c1cc(OC)ccc1OC)C2 (stereo not drawn)	56*	19	9	-20	29	8
C=CCNC(=O)[C@H]1[C@@H]2C(=O)O[C@@H](c3ccccc3)[C@@H](c3ccccc3)N2[C@@H](c2ccccc2OCCO)[C@]12C(=O)N(C(=O)OCCOC)c1ccccc12	8	82*	.	.	.	.
CC(C)CC#Cc1cnc2c(c1)C(=O)N([C@@H](C)CO)C[C@@H](C)[C@@H](CN(C)C(=O)Nc1ccccc1F)O2	3	.	.	.	.	.
C/C=C/c1ccc2c(c1)O[C@@H](CN(C)Cc1ccncc1)[C@H](C)CN([C@H](C)CO)S2(=O)=O	14	.	.	.	.	.
Cc1cccc(NC(=O)/C(C#N)=C/c2cn(CC(=O)NCc3ccco3)c3ccccc23)c1	.	12	3	60*	9	-3
Cc1cc(N/N=C/c2ccc(F)cc2)nc(-n2nc(C)cc2C)n1	40	9	.	4	17	-2
O=C(/C=C/c1ccco1)c1cccnc1	5	2	8	5	-9	9
C[C@@H]1CN([C@@H](C)CO)C(=O)c2cc(NC(=O)Nc3ccccc3)ccc2O[C@@H](C)CCCCO[C@@H]1CN(C)Cc1ccc(C(F)(F)F)cc1	4	74*	.	.	.	.
COc1ccc(C[C@H]2CN3C(=NC[C@@H]3C(C)C)N2C[C@H](C)NC(=O)c2ccc(C)c(Br)c2)cc1	11	6	-13	16	20	8
CO[C@@H]1CN(C)C(=O)c2ccc(NC(=O)Nc3ccccc3F)cc2OC[C@H](C)NC[C@H]1C	-2	.	.	.	.	.
CNC[C@@H]1Oc2cc(-c3ccncc3)ccc2S(=O)(=O)N([C@@H](C)CO)C[C@H]1C	-6	.	.	.	.	.
CC(=O)c1cccc(NC(=O)/C=C/c2ccc([N+](=O)[O-])s2)c1	48	24	92*	99*	82	-5
c1csc(C(c2nnnn2C2CCCCC2)N2CCCC3(CCCCC3)C2)c1 (stereo not drawn)	.	38	-9	11	36	1
Oc1ccc(Cl)cc1-c1cc(-c2ccco2)[nH]n1	.	.	6	-80	-24	14
C[C@@H]1CCCCO[C@@H](CN(C)C(=O)Nc2ccc(C(F)(F)F)cc2)[C@H](C)CN([C@H](C)CO)C(=O)c2cc(NC(=O)Nc3ccccc3)ccc2O1	-11	63*	.	.	.	.
C[C@H]1CN([C@@H](C)CO)C(=O)c2cc(-c3cccnc3)cnc2O[C@H]1CN(C)C	-1	.	.	.	.	.

Screens: PubChem, several laboratories
